Our source for the activation over 3SD threshold values is PubChem BioAssay.

This is one part of the list. Calls of active or inactive are those of the source.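 The calls were made as follows: active = fluorescence ratio rise of at least 3 SD of vehicle wells above their mean, in both replicate wells; inactive = the rest.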

For the experiment, the target named is Potassium voltage-gated channel subfamily KQT member 1 (Homo sapiens) (UniProt P51787). In words: human KCNQ1 channel potentiation off-target, confirmation, selectivity assay for KCNQ2 potentiator project, cell-based, CHO, FluxOR thallium flux (AID 2283).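 Also: 0% = vehicle mean plus 3 SD and 100% = vehicle minus unstimulated blank.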 The settings on record: CHO KCNQ1 stable, FluxOR thallium flux fluorescence; at 10 µM; stronger effect = higher value; beyond 3SD, as % of vehicle-control signal.
Sequence of Potassium voltage-gated channel subfamily KQT member 1 (Homo sapiens) (P51787 whole entry, looked up): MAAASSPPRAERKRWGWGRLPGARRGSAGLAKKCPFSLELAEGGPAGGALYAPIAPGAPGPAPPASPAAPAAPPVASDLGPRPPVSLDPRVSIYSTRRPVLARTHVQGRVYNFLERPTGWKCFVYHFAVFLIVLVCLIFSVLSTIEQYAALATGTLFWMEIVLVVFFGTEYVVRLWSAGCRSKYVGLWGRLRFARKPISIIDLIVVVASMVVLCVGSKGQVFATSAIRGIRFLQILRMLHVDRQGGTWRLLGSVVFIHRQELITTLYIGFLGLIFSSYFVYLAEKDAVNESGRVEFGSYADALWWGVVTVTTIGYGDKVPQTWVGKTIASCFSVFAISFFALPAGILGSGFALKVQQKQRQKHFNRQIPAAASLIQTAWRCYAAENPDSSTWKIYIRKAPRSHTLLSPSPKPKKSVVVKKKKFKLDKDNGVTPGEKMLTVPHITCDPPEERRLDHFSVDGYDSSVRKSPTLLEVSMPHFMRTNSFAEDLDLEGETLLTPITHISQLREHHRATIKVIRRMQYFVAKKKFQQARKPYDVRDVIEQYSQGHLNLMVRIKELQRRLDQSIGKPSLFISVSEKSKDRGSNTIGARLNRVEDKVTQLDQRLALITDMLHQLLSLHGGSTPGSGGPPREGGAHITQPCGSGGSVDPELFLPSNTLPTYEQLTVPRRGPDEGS
As for `C/C(=N\NC(=O)c1ccoc1C)c1ccccc1O`, the activation over 3SD threshold is -7.3% (inactive).
Take `CCn1c2ccccc2c2cc(NC(=O)CNC)ccc21`: the activation over 3SD threshold is -12.2% (inactive).
On to `O=C(NNC1=C(C(=O)C(F)(F)F)CCC1)c1ccncc1`, for which the activation over 3SD threshold is -11.4% (inactive).
For `Cc1ccc(NC(=O)C2CC2c2ccccc2)cc1` (stereo unspecified), the activation over 3SD threshold is 64.2% (active).
For `Cc1[nH]n(-c2cccc(Cl)c2)c(=O)c1/C=N/n1c(C)nc2ccccc2c1=O`, the activation over 3SD threshold was -26.8% (inactive).
To `COc1cccc(NC(=O)C2C(c3ccccc3)C2(Cl)Cl)c1` (stereo unspecified) belongs 4.2% (active).
For `CCC1(C)Cc2c(sc3[nH]c(=S)n(Cc4ccccc4)c(=O)c23)CO1` (stereo unspecified), the activation over 3SD threshold is -16.6% (inactive).
Consider `CCn1c(O)c(N=NC2=NC(=O)CS2)c2cc(C)ccc21`, for which the activation over 3SD threshold was -22.6% (inactive).
As for `CCn1c(=S)[nH]c2sc3c(c2c1=O)CCCCC3`, the activation over 3SD threshold is -21.6% (inactive).
For `CCC1(C)Cc2c(sc3nnn(CC(=O)Nc4ccc(Cl)cc4)c(=O)c23)CO1` (stereo unspecified), the activation over 3SD threshold was 4.5% (active).
On to `Cc1cccc(NC(=S)NC(=O)c2ccc(Br)o2)c1`, for which the activation over 3SD threshold was -15.7% (inactive).
To `CS(=O)(=O)c1sc(C(=O)NC(=S)Nc2ccc(OC(F)(F)F)cc2)c2c1C=CCC2` belongs 45.7% (active); to `CCOC(=O)c1sc(=S)n2c1[nH]c(=O)c1ccc(C(=O)OC)cc12`, 4.8% (active).
`O=C(NCc1ccc2c(c1)OCO2)c1ccc(Cl)s1`: the activation over 3SD threshold is 49.7% (active).
To `CSc1nnc(NC(=O)c2nc(S(=O)(=O)Cc3ccc(C)cc3)ncc2Cl)s1` belongs -21.2% (inactive).
As for `FC(F)(F)c1cccc(NC(=S)Nc2cccc(Cl)c2)c1`, the activation over 3SD threshold was -10.3% (inactive).
